These results are taken from PubChem BioAssay AID1619 (SRMLSC, 2009).

About 830 (0.38%) of roughly 220,000 compounds were called active. The list is a sample of the results. Results with a measured potency or affinity are listed apart. A number with no mark means an inactive call.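 The calls were made as follows: active = compound inhibiting the enzyme by more than half at any dose during confirmatory dose-response retesting; inconclusive = strong single-dose inhibitors picked by rank but not retested; inactive = the rest.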

Leucine aminopeptidase (Plasmodium falciparum (isolate 3D7)), sequence (Q8IL11 whole entry, looked up): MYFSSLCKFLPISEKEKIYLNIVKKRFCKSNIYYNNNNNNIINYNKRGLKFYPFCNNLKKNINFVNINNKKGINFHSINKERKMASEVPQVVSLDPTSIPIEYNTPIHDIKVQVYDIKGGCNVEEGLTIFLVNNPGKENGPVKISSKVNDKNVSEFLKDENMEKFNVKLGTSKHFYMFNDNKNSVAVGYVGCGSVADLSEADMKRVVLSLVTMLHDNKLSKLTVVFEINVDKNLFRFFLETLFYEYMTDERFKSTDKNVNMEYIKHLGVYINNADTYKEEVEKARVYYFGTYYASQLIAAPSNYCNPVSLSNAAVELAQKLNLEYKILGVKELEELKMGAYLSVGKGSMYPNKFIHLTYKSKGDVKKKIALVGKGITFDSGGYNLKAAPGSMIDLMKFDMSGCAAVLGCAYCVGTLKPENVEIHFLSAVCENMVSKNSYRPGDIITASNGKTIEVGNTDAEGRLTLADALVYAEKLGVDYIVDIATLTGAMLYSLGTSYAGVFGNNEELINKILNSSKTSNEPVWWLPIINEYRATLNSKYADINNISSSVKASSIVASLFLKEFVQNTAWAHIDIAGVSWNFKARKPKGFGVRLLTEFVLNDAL

The experiment has as its target Leucine aminopeptidase (Plasmodium falciparum (isolate 3D7)) (UniProt Q8IL11). Kind of experiment: P. falciparum M17LAP inhibitors, primary screen, biochemical, fluorogenic H-Leu-NHMec substrate, 1536-well (AID 1619).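 Also: plate controls were full reaction with DMSO carrier for no effect and no enzyme background for full effect.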 Conditions: recombinant M17LAP, H-Leu-NHMec fluorogenic kinetic assay; at 30 µM; stronger effect = higher value.
For the molecule `CN1C2CCC1/C(=C\c1ccccc1)C(=O)/C2=C\c1ccccc1`, the inhibition (as a rule, the relative decrease from the control value, in per cent) was 5.66%.

For the molecule `CN1C2CCC1/C(=C\c1ccccc1Cl)C(=O)/C2=C\c1ccccc1Cl`, the inhibition was 3.79%.

For the molecule `O=c1[nH]cnc2scc(-c3cccs3)c12`, the inhibition was -7.24%.

Regarding `COc1ccc(OC)c(S(=O)(=O)n2nnc3ccccc32)c1`, the inhibition was 56.9%.

Consider `COc1ccc(Cl)cc1S(=O)(=O)n1nnc2ccccc21`, for which the inhibition is 49%.

For `O=S(=O)(Nc1cccc(-c2ccc3nncn3n2)c1)c1ccc(Cl)s1`, the inhibition was 26.4%.

`CN(C)c1cccc(-c2nnc(SCCCC#N)o2)c1`: the inhibition is -3.34%.

Consider `CCOC(=O)Cc1csc(NC(=O)NC2(C(F)(F)F)Oc3ccccc3O2)n1`, for which the inhibition is 6.11%.

As to `CCOC(=O)Cc1csc(NC(=O)NC2(C(F)(F)F)Oc3ccc(Cl)cc3O2)n1` (stereo unspecified), the inhibition was 52.5%.

On to `C=CCn1c(COC)nnc1SCC(=O)c1ccc(F)cc1`, for which the inhibition is -1.58%.

On to `CC(C)(C)c1ccc(C(=O)NN2C(=O)CSC2=S)cc1`, for which the inhibition was 5.92%.

For the molecule `Cc1ccc(C(=O)NN2C(=O)CSC2=S)cc1`, the inhibition was 33.1%.

`COc1ccccc1CNC(=O)CN1C(=O)C(C)N(c2ccc(C)cc2)C1=O` (stereo unspecified): the inhibition was -0.45%.

As for `O=S(=O)(Nc1nc2ccccc2nc1NCCO)c1cccc(Cl)c1`, the inhibition was 45%.

Take `Cc1c(Nc2nc3ccccc3nc2NS(=O)(=O)c2cccs2)c(=O)n(-c2ccccc2)n1C`: the inhibition was 35.4%.

Take `Cc1ccc(Nc2nc3ccccc3nc2Nc2c(C)n(C)n(-c3ccccc3)c2=O)cc1`: the inhibition was -3.59%.

Consider `Cc1c(NS(=O)(=O)c2ccccc2)c(=O)n(-c2ccccc2)n1C`, for which the inhibition is -14.2%.

As to `O=S(=O)(Nc1nc2ccccc2nc1NCC1CCCO1)c1cccc(Cl)c1` (stereo unspecified), the inhibition is 12.2%.

With `Cc1c(Nc2nc3ccccc3nc2N2CCN(c3ccccc3)CC2)c(=O)n(-c2ccccc2)n1C`, the inhibition was 9.74%.

As to `Cc1ccc(N(Cc2cc3ccccc3[nH]c2=O)S(=O)(=O)c2ccccc2)cc1`, the inhibition is 9.01%.

Consider `CCN(CC)C(=O)CSc1nnc(-c2ccc(S(=O)(=O)N3CCCC3)cc2)o1`, for which the inhibition is -8.97%.

For the molecule `CCOC(=O)C1=NNC2C(=O)N(Cc3ccccc3)C(=O)C12` (stereo unspecified), the inhibition is 5.31%.

In the case of `COC(=O)C1=C(C)N(c2ccc(OC)cc2)C(C)=C(C(=O)OC)C1c1ccc(OC)cc1`, the inhibition is -14.2%.

On to `Cc1nc2ccccc2c2c1C(=O)NC2=O`, for which the inhibition was -0.48%.

In the case of `CCOC(=O)C1CCN(c2cc(=O)n(C3CCCCC3)c(=O)[nH]2)CC1`, the inhibition was 7.51%.

On to `CS(=O)(=O)N(CC(=O)Nc1ccc(S(=O)(=O)N2CCOCC2)cc1)c1ccccc1Cl`, for which the inhibition is 12.3%.
